The sample as a whole holds a higher share of hits than the screen did.
NS1 function inh – influenza NS1 inhibition | Potency, µM (series often up to 46.1 µM), inactives show at the top dose activity, positive = more growth | hit rate 0.4% among 270,000; note: potency is the fitted concentration of half-maximal effect; actives are rising curves; nearly all actives have a fitted effect of over 50% in size
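S. cerevisiae expressing influenza A NS1, grown in glucose, washed, then diluted 1:100 into pH 6.0 -URA galactose medium with 23 nl compound. Growth recovery read as OD600; NS1-free strain serves as control.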
SARS PLP yeast – blocks SARS-CoV papain-like protease in a yeast assay; Potency, µM (highest dose often 32.9 µM), inactives show at the highest dose activity, positive = growth rescue, actives largely listed as activators; hit rate 0.19% among 330,000; S. cerevisiae expressing SARS-CoV PLpro, growth rescue; note: potency is the fitted concentration of half-maximal effect; 0% is about no effect; nearly all actives have a fitted effect of over 55% in size
LmPK inhibitor – LmPK (Leishmania mexicana) enzyme inhibition | Potency, µM (top dose mostly 57.5 µM), inactives show at the top dose activity change, negative = inhibition, hits mostly inhibitors | purified LmPK, Kinase-Glo ATP luminescence, 1 h | hit rate 0.37% among 290,000 | AID 1721 | Q27686; active = well fitted curve in the direction sought with a large enough effect; inconclusive = small, poorly fitted or top-dose-only effect, or another doubt; inactive = no such curve, though single readings can be large; an effect the other way counts as inactive or inconclusive; note: potency is the fitted concentration of half-maximal effect; % is set by controls: 0 for no effect and ±100 for the full control effect
Target sequence (Q27686 whole entry, looked up): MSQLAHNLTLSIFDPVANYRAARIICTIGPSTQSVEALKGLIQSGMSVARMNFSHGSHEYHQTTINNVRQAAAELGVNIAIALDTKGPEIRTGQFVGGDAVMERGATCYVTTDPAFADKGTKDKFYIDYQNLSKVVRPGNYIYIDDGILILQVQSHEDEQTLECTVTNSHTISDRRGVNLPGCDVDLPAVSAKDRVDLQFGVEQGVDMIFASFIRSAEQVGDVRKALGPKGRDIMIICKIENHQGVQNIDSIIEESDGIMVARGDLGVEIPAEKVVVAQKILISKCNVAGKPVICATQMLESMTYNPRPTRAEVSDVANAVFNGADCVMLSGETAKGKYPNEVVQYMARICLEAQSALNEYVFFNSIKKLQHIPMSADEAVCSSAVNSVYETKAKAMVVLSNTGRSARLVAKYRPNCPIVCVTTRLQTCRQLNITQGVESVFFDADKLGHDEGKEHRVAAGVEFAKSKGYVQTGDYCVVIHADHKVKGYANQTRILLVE
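Screened at intermediate enzyme activity to detect both inhibitors and activators: LmPK at 0.1 nM, with a 0.5 nM enzyme column as activation reference. PEP 0.5 mM, ADP 0.1 mM; ATP detected by luminescence after 1 h.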
TbPYK inhibitor – inhibitors of Trypanosoma brucei pyruvate kinase; TbPYK enzyme, Kinase-Glo Plus ATP luminescence, 45 min; Potency, µM (titrated, usually from 76.8 µM), inactives show top-dose activity, negative = inhibition, most hits filed as inhibitors; hit rate 0.12% among 410,000; AID 624173; active = well fitted curve in the direction sought with a large enough effect; inconclusive = small, poorly fitted or top-dose-only effect, or another doubt; inactive = no such curve, though single readings can be large; an effect the other way counts as inactive or inconclusive; note: potency is the fitted concentration of half-maximal effect; % is set by controls: 0 for no effect and ±100 for the full control effect; nearly all actives have a fitted effect of over 50% in size
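In this concentration-response screen, enzyme-free wells defined baseline while DMSO plates tracked drift. Each reaction combined TbPYK, substrate, compound and 130 uM ADP for 45 min at room temperature. Kinase-Glo Plus luminescence gave the signal.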
Shiga inhibitor – inhibitors of Shiga toxin in Vero cells. Vero cells, Shiga toxin protein synthesis inhibition reporter. inhibition, % at 38.7 µM. hit rate 9.2% among 290,000. AID 2315; in the data active = inhibition mostly above about 28%, no sharp cut-off; inactive = mostly below about 43%; note: 0% is about no effect
CHX counter – counter-screen for Shiga toxin inhibitors: cycloheximide protein synthesis inhibition | cell reporter, cycloheximide protein synthesis inhibition counterscreen | max response, % | hit rate 12% among 300,000 | AID 2314; in the data active = max response mostly above about 13%, no sharp cut-off; inactive = mostly below about 14%; note: read at 38.3 µM for the half of the compounds with a filed dose; 0% is about no effect
Active calls of the source: *. Unless noted, calls come from the whole dose curve.

For O=C(NCc1cccnc1)c1ccc(COc2ccc3c(c2)CCC3)o1 the results were NS1 function inh -71%, SARS PLP yeast -6%, LmPK inhibitor 2%, TbPYK inhibitor 2%, Shiga inhibitor -5 and CHX counter 5.
Screening COc1ccc(-n2nc(C(=O)N3CCCCC3C)c3c4ccccc4n(C)c3c2=O)cc1Cl (stereo not drawn) returned TbPYK inhibitor -1%.
`CCOc1ccc(NC(=O)Cn2ncc3ccccc32)cc1` gave NS1 function inh 4%, SARS PLP yeast -3%, LmPK inhibitor 0%, TbPYK inhibitor -4%, Shiga inhibitor 74* and CHX counter 38*.
COc1cc(Cl)ccc1OCc1cc(C(=O)N2C[C@H]3CC[C@H]2C3)no1 was read as NS1 function inh -33%, SARS PLP yeast -1%, LmPK inhibitor -6%, TbPYK inhibitor -7%, Shiga inhibitor 108* and CHX counter 55*.
CSc1ccccc1OCc1cc(C(=O)NCCn2nc(C)cc2C)no1 was read as NS1 function inh -23%, SARS PLP yeast -2%, LmPK inhibitor 6%, TbPYK inhibitor 3%, Shiga inhibitor 6 and CHX counter 11*.
`COC(=O)C1=NNC(C(=O)OC)C1c1ccccc1` (stereo not drawn) gave TbPYK inhibitor -2%.
Screening Cn1nc(C(=O)OCC(=O)c2ccccc2)c2ccccc2c1=O returned SARS PLP yeast 1% and TbPYK inhibitor -8%.
c1ccc(-n2nnc3ccccc32)nc1 was read as NS1 function inh -16%, SARS PLP yeast -5%, LmPK inhibitor -16%, TbPYK inhibitor -4%, Shiga inhibitor 67* and CHX counter 26*.
Screening CCCCNC(=O)C1CCN(Cc2ccc(OCc3ccccc3)cc2)CC1 returned NS1 function inh -27%, SARS PLP yeast -1%, LmPK inhibitor -1%, TbPYK inhibitor 2%, Shiga inhibitor 63* and CHX counter 26*.
C=CCN=c1scc(C)n1/N=C/c1ccc(O)c(O)c1 was read as SARS PLP yeast 0%, LmPK inhibitor 0%, TbPYK inhibitor inconclusive, Shiga inhibitor 65* and CHX counter 37*.
For COc1ccc(OCc2nc(-c3ccc(-n4cccc4)cc3)no2)cc1 the results were TbPYK inhibitor -3%.
Screening O=C(Nc1ncc(Cc2ccccc2)s1)c1cccs1 returned NS1 function inh -48%, SARS PLP yeast 8%, LmPK inhibitor -5%, TbPYK inhibitor -11%, Shiga inhibitor 131* and CHX counter 59*.
For COc1cccc(-c2onc3ccc(C4(C)OCCO4)cc23)c1 the results were SARS PLP yeast -2%, LmPK inhibitor -3%, TbPYK inhibitor 2%, Shiga inhibitor 31 and CHX counter 26*.
`CN=c1scc(C)n1/N=C/c1ccc(O)cc1` gave NS1 function inh -31%, SARS PLP yeast -3%, LmPK inhibitor 2%, TbPYK inhibitor -6%, Shiga inhibitor 117* and CHX counter 38*.
`Nc1ccc2nc(-c3ccccc3)c(-c3ccccc3)nc2c1` gave NS1 function inh 16%, SARS PLP yeast 3%, LmPK inhibitor -11%, TbPYK inhibitor -5%, Shiga inhibitor 19 and CHX counter -5.
Cc1ccc(NC(=S)c2nc3ccccc3[nH]2)c(C)c1 was read as NS1 function inh -51%, SARS PLP yeast -50%, LmPK inhibitor -21%, TbPYK inhibitor -3%, Shiga inhibitor 97* and CHX counter 51*.
O=C(NC(=S)Nc1ccccc1Br)C1CCCCC1 was read as SARS PLP yeast 21% and TbPYK inhibitor -2%.
C/C(CC(=O)Nc1ccc(Cl)c(C(F)(F)F)c1)=N\NC(=O)c1ccccc1O was read as NS1 function inh -22%, SARS PLP yeast -22%, LmPK inhibitor 5%, TbPYK inhibitor -8%, Shiga inhibitor 41 and CHX counter 22*.
COc1cc(/C=N/N(c2ccccc2)c2ccccc2)ccc1O was read as NS1 function inh -56%, SARS PLP yeast 26%, LmPK inhibitor -1%, TbPYK inhibitor 1%, Shiga inhibitor -3 and CHX counter -3.
`Cc1ccc(CC(=O)NCC2CCCCC2)cc1` gave NS1 function inh -19%, SARS PLP yeast 0%, LmPK inhibitor -3%, TbPYK inhibitor 5%, Shiga inhibitor 71* and CHX counter 26*.
For O=[N+]([O-])c1ccc(N/N=C/c2cccnc2)cc1 the results were NS1 function inh -54%, SARS PLP yeast -15%, LmPK inhibitor -4%, TbPYK inhibitor -2%, Shiga inhibitor 41* and CHX counter 33*.
`CCCNC(=O)Cn1nc(-c2ccc(OC)cc2)c2cnc3ccc(F)cc3c21` gave TbPYK inhibitor -2%.
For CC(C)CN(C(=O)COC(=O)COc1ccc2c(c1)CCC2)c1c(N)n(Cc2ccccc2)c(=O)[nH]c1=O the results were SARS PLP yeast -7% and TbPYK inhibitor -1%.
Screening O=C1OCc2cc(NC(=O)C3COc4ccccc4O3)ccc21 (stereo not drawn) returned NS1 function inh inconclusive, SARS PLP yeast 3%, LmPK inhibitor -1%, TbPYK inhibitor 1%, Shiga inhibitor -4 and CHX counter 14.
For COc1ccc(C(=O)CC(Nc2ccc([N+](=O)[O-])cc2)c2ccc(Cl)cc2)cc1 (stereo not drawn) the results were NS1 function inh 5%, SARS PLP yeast -10%, LmPK inhibitor 4%, TbPYK inhibitor 1%, Shiga inhibitor 14 and CHX counter 10*.
CCOC(=O)[C@]12CCCC=C1N(Cc1cccc3ccccc13)C(=O)[C@H](CC(=O)NCCCN1CCCC1=O)C2 was read as TbPYK inhibitor 1%.
For Cc1ccc(C(=O)Cn2nnc3ccccc32)cc1[N+](=O)[O-] the results were NS1 function inh -2%, SARS PLP yeast 0%, LmPK inhibitor 5%, TbPYK inhibitor 4%, Shiga inhibitor 94* and CHX counter 28*.
Screening COCCOC1CCN(C(=O)C2CCC(=O)N(CCc3ccccc3)C2)CC1 (stereo not drawn) returned NS1 function inh -2%, SARS PLP yeast 12%, LmPK inhibitor -1%, TbPYK inhibitor 4%, Shiga inhibitor -2 and CHX counter 14.

Screening results from PubChem BioAssay.
